Screens as filed in PubChem.
Compounds with a hit are over-represented: about 1.7% of the library has one in this group of screens.
SARS 3CLpro inh: SARS-CoV 3CLpro protease inhibition | P0C6X7 | recombinant SARS-CoV 3CLpro, quenched FRET peptide cleavage | AID 1706 | 290,000 tested, 0.14% active | inhibition, % at 6 µM; in the data active = inhibition above about 12%
PriA SSB inh: blocks PriA binding to SSB C-terminal tail; AlphaScreen SSBct-PriA binding, biotinylated peptide; 430,000 tested, 0.6% active; AID 1272365; inhibition, % at 33 µM; in the data active = inhibition mostly above about 37%, no sharp cut-off; inactive = mostly below about 20%;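 note: plate controls were negative control peptide for no effect and reference peptide for full effect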
CCHF vOTU inh: CCHFV vOTU protease inhibition. Pep-AMC fluorescence. inhibition, % at 11.5 µM. 370,000 tested, 0.55% active; in the data active = inhibition above about 30%; note: 0% = vehicle wells with enzyme and 100% = no enzyme wells
VHR inh abs: inhibitors of human VHR1 phosphatase (DUSP3) | P51452 | recombinant VHR phosphatase, pNPP absorbance | inhibition, % at 13.3 µM | 290,000 tested, 0.52% active | AID 1654; in the data active = inhibition above about 50%
RecA splice inh: Mtb RecA intein splicing inhibition. cell-free RecA intein splicing, fluorescence. inhibition, % (concentration not given with the values). 290,000 tested, 0.75% active; in the data active = inhibition above about 30%;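 note: 0% = vehicle wells and 100% = reference inhibitor control wells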
Numbers without * were called inactive; · = not tested or not shown; ! = a repeat was not active.

SMILES	SARS 3CLpro inh	PriA SSB inh	CCHF vOTU inh	VHR inh abs	RecA splice inh
Cc1nc(OCC(=O)NCc2nccc(N(C)C)n2)cc(-n2cccn2)n1	·	4	·	·	·
O=c1cc(-c2ccccn2)nc(-c2ccccn2)[nH]1	·	152*	·	·	·
COc1ccccc1C1N(c2ccc(Cl)cc2)C(=O)C2CCCN21 (centres undefined)	-3	-7	-4	-8	1
COc1cc([N+](=O)[O-])ccc1NC(=O)CCS(=O)(=O)c1ccc(Cl)cc1	·	2	·	·	·
Cc1ccc(OCc2nc(C#N)c(N3CCOCC3)o2)cc1	·	82*	·	·	·
COc1ccc(OC)c(Nc2nc(-c3sc(C)nc3C)cs2)c1	1	47*	4	15	11
Cc1ccc(S(=O)(=O)N2[C@@H](c3ccc(Br)cc3)C(C(=O)O)=CC[C@H]2c2ccc(C(C)C)cc2)cc1	·	-11	5	·	·
COc1ccc2nc(-c3ccc(NC(=O)c4c(OC)cccc4OC)cc3)cn2n1	·	-1	·	·	·
COc1cc(C(CC(=O)Nc2ncccc2C)N2Cc3ccccc3C2=O)cc(OC)c1OC (centres undefined)	-7	0	9	53*	-1
O=C(NCC1CCN(c2ncccn2)CC1)c1ccc(F)cc1Cl	·	-14	·	·	·
COc1ccc(CCNC(=O)NCC[C@H](O)c2cccs2)cc1	·	-2	·	·	·
Cc1ccc2c(c1Cl)NC(C(=O)O)C1CC(Sc3ccccc3[N+](=O)[O-])C(Cl)C21 (centres undefined)	3	30	·	5	·
COc1cccc(NC(=O)NCCS(=O)(=O)c2c(C)[nH]c3ccccc23)c1OC	·	-18	·	·	·
CCOC(=O)N1CCN(C2=C(NS(=O)(=O)c3ccccc3)C(=O)c3ccccc3C2=O)CC1	0	2	89*	-18	-2
CCc1ccc(N=c2c([N+](=O)[O-])nn(-c3ccccc3)n2O)cc1	1	70*	·	-21	7
COc1ccc(-n2c(=O)c3ccccc3c3ccccc3c2=O)cc1	3	-12	9	-13	31*
CC(c1ccccc1)N1C(=O)NC(NC(=O)c2cccnc2)(C(F)(F)F)C1=O (centres undefined)	2	48*	-7	-9	0
Clc1ccc(N=c2ssnc2Cl)nc1	-2	-2	15	61*	-9
O=C(Cn1cnc2c(cnn2Cc2ccccc2F)c1=O)NC1CCCCC1	·	-2	·	·	·
CS(=O)(=O)c1cccc(-c2nnc(NC(=O)C3CC(=O)N(c4ccccc4)C3)o2)c1 (centres undefined)	·	20	·	·	·
COc1ccc(N/C(SCc2ccccc2C)=C(/C#N)S(=O)(=O)c2ccccc2)cc1Cl	·	13	·	·	·
COc1ccc(CCNc2cc(C)[nH]c(=O)c2)cc1OC	3	-1	-18	60*	0
COc1ccc(Cn2c3nc4ccccc4nc3c3c(=O)n(Cc4ccco4)c(C)nc32)cc1	·	·	·	91*	·
Cn1nc(-c2cccs2)cc1C(=O)N1CCCC(c2nnc(-c3ccccc3F)s2)C1 (centres undefined)	·	6	·	·	·
Nc1nccc(-c2ccccn2)n1	·	47	·	·	·
SMILES	SARS 3CLpro inh	PriA SSB inh	CCHF vOTU inh	VHR inh abs	RecA splice inh
Cc1ccc(NC(=O)Nc2c(C)nc(N(C)C)nc2C)c(Cl)c1	·	-14	·	·	·
O=C(NNC(=O)c1cccs1)c1ccc(=O)n(Cc2ccc(Cl)cc2)c1	·	-15	·	·	·
O=c1c(SCc2cccc([N+](=O)[O-])c2)nccn1-c1ccc(F)cc1	·	40*	·	·	·
CCOC(=O)N1CCN(c2c(-c3ccc(C)cc3)c(=O)c2=O)CC1	-4	-23	-5	54*	·
C=CC[C@@H](CC(=O)N[C@H](CO)Cc1ccccc1)C(=O)N[C@H](COC(=O)[C@H](CC=C)CC(=O)OC(C)(C)C)Cc1c[nH]c2ccccc12	·	7	37*	·	·
O=C(CCS(=O)(=O)c1ccc(F)cc1)Nc1nc(-c2ccccn2)cs1	4	43*	0	-2	3
O=C(NCCC(O)C1CCOCC1)NC(c1ccccc1)c1ccccc1 (centres undefined)	·	-29	·	·	·
CCOc1ccc(NC(=S)NN(C)C(=S)Nc2ccc(OCC)cc2)cc1	2	40*	10	30	-1
COc1cc(COCC2CCN(CC(=O)N3CCc4ccccc43)CC2)cc(OC)c1	·	-2	·	·	·
O=C(NCC1(c2cccs2)CCCC1)C(=O)Nc1ccon1	·	-17	·	·	·
Cc1cccc(N2CCN(C(=O)CSc3nnnn3C3CC3)CC2)c1C	·	3	1	·	·
O=C(c1ccccc1)c1c[nH]c(C(=O)C(Cl)(Cl)Cl)c1	2	-10	24	13	46*
Cc1cc(C(=O)CCl)c(C)n1Cc1ccco1	25*	23	-9	12	18
O=[N+]([O-])c1ccc(/C=[N+](\[O-])CCO)o1	-2	·	26	53*	-455
CC1C=CCC2C(=O)N(c3ccccc3OC(=O)c3ccco3)C(=O)C12 (centres undefined)	-2	2	-8	35	14
O=C(CSc1ccc(-c2ccccn2)nn1)NCc1ccccc1	4	50*!	-8	-3	1
